Key:
[1] = system: HCC1937; assay: relative cell viability, compound + erastin, vs DMSO (fraction of DMSO control); higher = less growth inhibition; details: 72 h
[2] = system: MDA-MB-231; assay: as above; details: 72 h
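Further: viability read by CCK-8 kit in 96-well plates, part of a combination screen pairing lipid-metabolism-targeting compounds with erastin.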

SMILES | relative cell viability [1] | relative cell viability [2]
O=C(Oc1ccc([N+](=O)[O-])cc1)N1CCN(Cc2cccc(Oc3ccccc3)c2)CC1 + CCOc1ccccc1-n1c(C(C)N2CCN(C(=O)COc3ccc(Cl)cc3)CC2)nc2ccccc2c1=O [erastin] | 0.199 | 0.312
O=C(O)c1ccnc(N2CC(O)(c3ccc(OCc4c(-c5c(Cl)cccc5Cl)noc4C4CC4)cc3Cl)C2)c1 [Cilofexor] + CCOc1ccccc1-n1c(C(C)N2CCN(C(=O)COc3ccc(Cl)cc3)CC2)nc2ccccc2c1=O [erastin] | 0.577 | 0.692
CC1(C)C[C@H]2C3=CC[C@@H]4[C@@]5(C)CC[C@H](O)[C@@](C)(CO)[C@@H]5CC[C@@]4(C)[C@]3(C)C[C@H](O)[C@@]2(CO)[C@@H](O)[C@@H]1O [Gymnemagenin] + CCOc1ccccc1-n1c(C(C)N2CCN(C(=O)COc3ccc(Cl)cc3)CC2)nc2ccccc2c1=O [erastin] | 0.918 | 0.785
Nc1ccc(O)c(C(=O)O)c1 [Mesalamine] + CCOc1ccccc1-n1c(C(C)N2CCN(C(=O)COc3ccc(Cl)cc3)CC2)nc2ccccc2c1=O [erastin] | 0.772 | 0.585
NC(=O)c1cccc(-c2cccc(OC(=O)NC3CCCCC3)c2)c1 + CCOc1ccccc1-n1c(C(C)N2CCN(C(=O)COc3ccc(Cl)cc3)CC2)nc2ccccc2c1=O [erastin] | 0.756 | 0.568
O=C(Nc1ccc(C(O)(C(F)(F)F)C(F)(F)F)cc1)c1ccccc1Cl + CCOc1ccccc1-n1c(C(C)N2CCN(C(=O)COc3ccc(Cl)cc3)CC2)nc2ccccc2c1=O [erastin] | 0.769 | 0.844
